Common to all, as to format: functional
In assay [1] the target is Solute carrier family 2, facilitated glucose transporter member 1 (Homo sapiens) (UniProt P11166). Kind of assay: ST_JUDE_LEISH: Cytotoxicity at 2uM final concentration against transgenic Leishmania Mexicana promastigotes LmGLUT1 that are glucose transport deficient and complemented with the human glucose transporter GLUT1. Activity is measured by DNA content using SYBR green in vitro.

Assay [2] deals with Hexose transporter 1 (Plasmodium falciparum) (UniProt O97467). Kind of assay: ST_JUDE_LEISH: Cytotoxicity at 2uM final concentration against transgenic Leishmania Mexicana promastigotes LmPfHT that are glucose transport deficient and complemented with the Plasmodium falciparum hexose transporter. Activity is measured by DNA content using SYBR green in vitro.
The target of assay [3] is Glucose transporter (Leishmania mexicana) (UniProt O61059). Put plainly: ST_JUDE_LEISH: Cytotoxicity at 2uM final concentration against transgenic Leishmania Mexicana promastigotes LmGT2 that are glucose transport deficient and complemented with the L. Mexicana glucose transporter 2. Activity is measured by DNA content using SYBR green in vitro.

SMILES strings stand for the structures.

Chain of Solute carrier family 2, facilitated glucose transporter member 1 (Homo sapiens) (P11166 whole entry): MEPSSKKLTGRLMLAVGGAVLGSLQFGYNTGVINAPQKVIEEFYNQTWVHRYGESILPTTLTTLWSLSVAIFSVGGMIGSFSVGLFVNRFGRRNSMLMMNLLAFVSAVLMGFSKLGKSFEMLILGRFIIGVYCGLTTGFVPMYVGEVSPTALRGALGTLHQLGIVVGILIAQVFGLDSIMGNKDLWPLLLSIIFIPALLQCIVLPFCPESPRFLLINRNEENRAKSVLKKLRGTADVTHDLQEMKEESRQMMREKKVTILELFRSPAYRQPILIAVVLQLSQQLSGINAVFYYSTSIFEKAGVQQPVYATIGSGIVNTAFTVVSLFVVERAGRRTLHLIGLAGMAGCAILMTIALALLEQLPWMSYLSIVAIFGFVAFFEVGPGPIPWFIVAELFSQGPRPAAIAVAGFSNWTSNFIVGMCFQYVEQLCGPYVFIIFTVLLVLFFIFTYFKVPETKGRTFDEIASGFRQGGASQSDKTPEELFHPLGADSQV

Turning to `COc1ccc(CCNC(=O)c2ccc(-n3cc(NC(=O)c4cccnc4)cn3)cc2)cc1OC`, the figures for the inhibition in assay [1], in assay [2] and in assay [3] were 3.78%, 3.85% and 3.79%, respectively.

On to `O=C(/C=C/c1ccc(Cl)c(Cl)c1)NC1CCC(CN2CCC(c3coc4ccccc34)CC2)CC1` (stereo not given), for which the values for the inhibition in assay [1], in assay [2] and in assay [3] were -1.76%, 1.76% and -1.87%, respectively.

`O=C(Nc1ccc(Cn2ncc(N3CCCNCC3)c(Cl)c2=O)cc1)Nc1cc(Cl)cc(Cl)c1`: the figures for the inhibition in assay [1], in assay [2] and in assay [3] were 2.15%, 3.38% and 0.75%, respectively.

On to `O=S(=O)(NCCN1CCCC1)c1ccc(-c2cccc(CNC3Cc4ccccc4C3)c2)s1`, for which the inhibition turned out to be 13.9% in assay [1], 13.6% in assay [2] and 5.84% in assay [3].

Regarding `O=C(Nc1ccc(-c2cccc(-c3nc4ccccc4[nH]3)c2)cc1)Nc1ccc(Cl)c(Cl)c1`, the inhibition in assay [1] was -0.46%; in assay [2], 0.83%; in assay [3], 0.9%.

As for `Cc1[nH]c2ccccc2c1C1CCN(CCCCNC(=O)c2ccc(-c3ccc(C#N)cc3)cc2)CC1`, the inhibition is 11.2% in assay [1], 9.94% in assay [2] and 10.3% in assay [3].

As to `CC1CCC(C(C)C)C(OC(=O)CSc2nnc3c(n2)[nH]c2ccccc23)C1` (stereo not given), the inhibition was -1.05% in assay [1], -0.14% in assay [2] and -0.42% in assay [3].

Take `CC(C)c1ccc(NC(=O)NC2CCN(CCCCCNC(=O)/C=C/c3ccc(Cl)c(Cl)c3)CC2)cc1`: the inhibition in assay [1] was -0.71%; in assay [2], -0.91%; in assay [3] it was -0.17%.

Regarding `Cc1cccc(NC(=O)NC2CCN(CCCCCNC(=O)/C=C/c3ccc(Cl)c(Cl)c3)CC2)c1`, the inhibition in assay [1] worked out at 4.31%; in assay [2], 3.83%; in assay [3] it was 3.5%.

Regarding `Cc1ccc2[nH]c(C)cc(=NN=Cc3ccccc3Cl)c2c1`, the inhibition in assay [1] is 2.11%; in assay [2], 3.39%; in assay [3] it was 0.08%.

Turning to `O=C(O)CCSc1ncnc2[nH]cnc12`, the inhibition was -2.53% in assay [1], -2.15% in assay [2] and -2.15% in assay [3].

Consider `COc1ccc(-c2cncc3ccc(C(=O)NCc4ccncc4)nc23)cc1`, for which the inhibition came out at 6.53% in assay [1], 4.27% in assay [2] and 2.69% in assay [3].

Consider `c1ccc(Oc2ccc(Nc3ccnc4cc(-c5csc(CN6CCCCC6)n5)ccc34)cc2)nc1`, for which the inhibition in assay [1] was found to be 0.24%; in assay [2], 1.27%; in assay [3] it was 0.89%.

For the compound `NC1CCN(Cc2cccc(-c3ccc(-c4nc5ccccc5[nH]4)s3)c2)C1` (stereo not given), the inhibition in assay [1] amounted to 3.94%; in assay [2] it was 2.41%; in assay [3], 4.58%.

As for `CCN1CCN(c2cc(C)c3cc(NC(=O)c4ccc(N(CC)CC)cc4)ccc3n2)CC1`, the figures for the inhibition in assay [1], in assay [2] and in assay [3] were -0.29%, 2.18% and -3.38%, respectively.

Consider `Nc1ncc(-c2ccc(S(=O)(=O)Nc3ccc(C(=O)N[C@@H](CCC(=O)O)C(=O)O)cc3)cc2)c(=O)[nH]1`, for which the values for the inhibition in assay [1], in assay [2] and in assay [3] were 4.56%, 4.19% and 4.44%, respectively.

Consider `CCN(CCNC(=O)Cn1c(C)cc2cc([N+](=O)[O-])ccc21)c1cccc(C)c1`, for which the inhibition was found to be 6.46% in assay [1], 6.77% in assay [2] and 6.91% in assay [3].

For the compound `CC(Cc1ccc(C(=O)Nc2ccc(CC(C)NCCc3cccc(Cl)c3)cc2)cc1)NCCc1ccc(C(F)(F)F)cc1` (stereo not given), the inhibition in assay [1] turned out to be 56.4%; in assay [2] it was 37.1%; in assay [3] it was 48.1%.

Regarding `COc1ccc2nccc([C@@H](O)CN3CCC(NCc4nc5ccc(F)cc5[nH]4)CC3)c2c1`, the inhibition in assay [1] was 2.34%; in assay [2], 1.93%; in assay [3], 2.2%.

Consider `Oc1ccccc1CN1CCCC(COC(c2ccc(F)cc2)c2ccc(F)cc2)C1` (stereo not given), for which the inhibition in assay [1] stood at 3.68%; in assay [2] it was 3.28%; in assay [3], 0.55%.

Take `CN(C)CCOc1ccc2nc(-c3cccc(OCc4ccccc4)c3)[nH]c2c1C#N`: the inhibition stood at 2.41% in assay [1], 1.25% in assay [2] and 1.74% in assay [3].

Take `CN1C(=O)C(=NN=C(S)N2CCOCC2)c2ccccc21`: the results for the inhibition in assay [1], in assay [2] and in assay [3] were 23.4%, 63.9% and 12.7%, respectively.

As for `CN(C)C1CCN(CC#Cc2cc3ncnc(Nc4ccc(OCc5cccc(F)c5)c(Cl)c4)c3s2)CC1`, the results for the inhibition in assay [1], in assay [2] and in assay [3] were 1.79%, 0.49% and 2.9%, respectively.

In the case of `CC(C)CCNC(=O)C1Cc2c([nH]c3cc(Cl)ccc23)C2(CCN(CCc3ccccc3)CC2)N1` (stereo not given), the inhibition turned out to be 1.75% in assay [1], 2.24% in assay [2] and 0.76% in assay [3].

For `CN1CCN(Cc2c(O)ccc3c(=O)c(Oc4ccc(C(C)(C)C)cc4)c(C(F)(F)F)oc23)CC1`, the figures for the inhibition in assay [1], in assay [2] and in assay [3] were 70.7%, 74.1% and 46.6%, respectively.

With `NC(=O)c1cccc(Nc2nccc(Nc3ccc4[nH]c(-c5ccccc5)cc4c3)n2)c1`, the inhibition in assay [1] is -0.28%; in assay [2], 0.57%; in assay [3] it was 1.6%.

In the case of `Cc1cc(=NN=Cc2ccccc2F)c2cccc(C)c2[nH]1`, the inhibition in assay [1] stood at 3.9%; in assay [2], 5.38%; in assay [3], 0.4%.

As for `CC(=O)Nc1nc(C(=O)Nc2ccc(-c3cccc(-c4nc5ccccc5[nH]4)c3)cc2)cs1`, the inhibition in assay [1] was 1.93%; in assay [2], 2.85%; in assay [3], 0.42%.

Turning to `CC(C)c1ccc(NC(=O)Nc2ccc(CCNCCCc3ccccc3)cc2)cc1`, the inhibition worked out at 0.62% in assay [1], 0.01% in assay [2] and 0.36% in assay [3].

Take `Cn1nccc1C(=O)NCCNCc1cccc(-c2ccc(-c3nc4cc(C(F)(F)F)ccc4[nH]3)cc2)c1`: the figures for the inhibition in assay [1], in assay [2] and in assay [3] were -3.3%, -1.43% and -2.04%, respectively.

Consider `CC(OC(=O)c1ccc(C(=O)NCC2CC2)cc1)C(C)(C)C` (stereo not given), for which the inhibition in assay [1] was 4.1%; in assay [2] it was 3.44%; in assay [3], -0.96%.

For the compound `COc1ccc(C(=O)COc2cccc(/C=C/C(=O)O)c2)cc1OC`, the figures for the inhibition in assay [1], in assay [2] and in assay [3] were 0.26%, 0.15% and -0.23%, respectively.

Take `CC1(C)NC(N)=NC(=N)N1OCCOc1ccc(Cc2ccccc2)cc1`: the inhibition in assay [1] is 1.41%; in assay [2], 0.91%; in assay [3], 0.68%.

As to `N#Cc1ccc2c(c1)CCN(CCC1CCC(NC(=O)/C=C/c3cccc4ccccc34)CC1)CC2` (stereo not given), the inhibition in assay [1] was determined as 4.36%; in assay [2], 9.02%; in assay [3], 2.63%.

On to `CCc1c(C)nc(-n2nc(C)cc2NC(=O)c2ccc(OC)cc2OC)[nH]c1=O`, for which the inhibition in assay [1] was 30.4%; in assay [2] it was 31.7%; in assay [3], 8.75%.

The record behind these values is ChEMBL document CHEMBL3433997, “St. Jude Leishmania screening dataset” (2016).
